Test results taken from PubChem BioAssay AID1852 (Sanford-Burnham Center for Chemical Genomics, 2009).
Among all 2,500 compounds or so, about 1,100 (44%) were called active.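 The calls were made as follows: active = inhibition above 50% at 4 µM in the single-point screen; inactive = inhibition of 50% or less.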 So high a share suggests a set chosen from earlier hits. Some of the results follow.

Assay: blockers of TNF-a NF-kB luciferase induction – cell-based, HEK293T NF-kB-Luc, luminescence, selectivity assay for NOD1/NOD2 signaling inhibitor project, primary screen (AID 1852)
Settings: TNF-a induced, 14 h, at 4 µM, hits give high values

Compound | inhibition
C/C(=N\NC(=O)C(C)Oc1ccc([N+](=O)[O-])cc1)c1ccccn1 (configuration not stated) | 103% (active)
C=C1C(=O)[C@@]23[C@H](O)C[C@@H]4C(C)(C)CC[C@H](O)[C@@]4(C)[C@@H]2CC[C@@H]1[C@H]3O | 68.9% (active)
CCCC(Oc1ccc(Br)cc1)c1nc2c3cc(OC)c(OC)cc3nc(=S)n2[nH]1 (configuration not stated) | 104% (active)
Cc1ccc(NC(=O)C2CCCN(c3ncnc4c3nc3n4CCCCC3)C2)nc1 (configuration not stated) | 92.6% (active)
CCOc1ccc(S(=O)(=O)Nc2cc(SCC(=O)O)c(O)c3ccccc23)cc1 | 92.5% (active)
Cc1ccccc1S(=O)(=O)Cc1ccc(C(=O)N2CCN(c3cccc(C)c3C)CC2)o1 | -33.6% (inactive)
CCn1cc([N+](=O)[O-])c(C(=O)N2N=C(c3ccc(OC)cc3OC)CC2c2ccccc2O)n1 (configuration not stated) | 86.6% (active)
CCOc1cc(/C=C2\CN(C)C/C(=C\c3ccc(O)c(OCC)c3)C2=O)ccc1O | 65.5% (active)
O=C(Nc1ccc(Cl)cc1)OCc1cncs1 | -60.4% (inactive)
Cc1cnc(NC(=O)C2CC(=O)N(c3cccc(Cl)c3)C2)s1 (configuration not stated) | 92.4% (active)
CCOC(=O)N1CCN(C(=O)C2CCCN(Cc3nc(-c4ccc(Cl)cc4)oc3C)C2)CC1 (configuration not stated) | 56.2% (active)
O=C(N/N=C(\c1ccccc1)c1cccnc1)c1cccc(F)c1 | 102% (active)
O=[N+]([O-])c1ccc(Sc2cccc3cccnc23)c([N+](=O)[O-])c1 | 103% (active)
CC(NC(=O)OCc1ccccc1)C(=O)Oc1cc2oc(=O)cc(-c3ccccc3)c2cc1Cl (configuration not stated) | 55.2% (active)
CCCCCc1cc(O)c2c(C)cc(=O)oc2c1 | 71.7% (active)
Cc1cccc(CS(=O)(=O)c2ncc(Cl)c(C(=O)Nc3nnc(C(C)C)s3)n2)c1 | 84.2% (active)
COc1ccccc1NC(=O)C1CCCN(S(=O)(=O)c2ccc3c(c2)CC(C)N3C(C)=O)C1 (configuration not stated) | 47.2% (inactive)
Cc1nc(N2CCN(c3ccccc3O)CC2)c2c(-c3ccccc3)csc2n1 | -13.5% (inactive)
COc1ccc(-n2c(C)c(C(C)=O)c3cc(O)ccc32)cc1 | 72.1% (active)
CCOC(=O)C1CCCN(C(=O)c2ccc3c(=O)n(CCOC)c(=S)[nH]c3c2)C1 (configuration not stated) | 21.6% (inactive)
Cc1ccc(-n2nc3c(=O)n(C(C)C(=O)NCCc4cccs4)nc(C)c3c2C)cc1 (configuration not stated) | 60.4% (active)
COc1ccc(-c2csc3ncnc(NCCO)c23)cc1 | 49.8% (inactive)
Cn1cccc1Cc1nnc(SCC(=O)Nc2ccc(Cl)cc2)n1-c1ccc(F)cc1 | 42% (inactive)

Compound | inhibition
O=C(O)c1cccc(N/N=C/c2cccs2)c1 | -23% (inactive)
COc1cc(C(=O)Nc2scc(-c3ccc(Br)cc3)c2C(=O)O)cc(OC)c1OC | 21.5% (inactive)
CCN(CCn1cccn1)C(=O)CC1C(=O)NCCN1CCc1ccccc1 (configuration not stated) | 50.2% (active)
COc1cc(/C=C/c2ccc3cccc(OC)c3n2)c(OC(C)=O)c([N+](=O)[O-])c1 | 9.5% (inactive)
O=C(Nc1ccc2nc3n(c(=O)c2c1)CCCCC3)c1c(F)ccc([N+](=O)[O-])c1F | 94.6% (active)
CC(=O)N1c2ccc(S(=O)(=O)N3CCC(C(=O)Nc4cccc(C)n4)CC3)cc2CC1C (configuration not stated) | 40.5% (inactive)
Cc1ccc(NC(=S)N/N=C/c2ccc([N+](=O)[O-])s2)cc1 | 100% (active)
O=[N+]([O-])c1ccc(O)c(Nc2ncnc3ccccc23)c1 | 4.9% (inactive)
CCc1cccc(C)c1NS(=O)(=O)c1cccs1 | -2.7% (inactive)
Cc1cc(NC(=O)CCS(=O)(=O)c2nc(-c3ccccc3)cc(C(F)(F)F)n2)no1 | 46.7% (inactive)
O=C(CCl)Nc1c(C(=O)Nc2ccc3c(c2)OCCO3)oc2ccccc12 | -69.2% (inactive)
N#Cc1c(NC(=O)CSc2ncn[nH]2)sc2c1CCCCC2 | 73.9% (active)
O=C(NC(=S)N1CCN(c2ccc(F)cc2)CC1)c1cccs1 | 11.7% (inactive)
CC1=C(C(=O)OCc2ccc3c(c2)OCO3)C(c2ccc(O)c([N+](=O)[O-])c2)NC(=O)N1 (configuration not stated) | 58% (active)
CC(C)c1ccc(/C=C(\c2nc3ccccc3[nH]2)S(=O)(=O)c2ccccc2)cc1 | 107% (active)
COc1cccc(C(=O)/C=C/c2ccc(OCC#N)c(OC)c2)c1 | -58.9% (inactive)
Cc1cc(C=O)c(C)n1-c1ccc(N2CCCCC2)c([N+](=O)[O-])c1 | 47.6% (inactive)
Oc1c(Br)cc(Br)cc1/C=N/Nc1ccc(Cl)nn1 | 44.5% (inactive)
O=c1c(Cl)c(Cl)cnn1Cc1ccc(F)cc1 | 33.4% (inactive)
Cc1ccc(CN2CCN(C(=O)c3cccc4ccccc34)CC2)cc1 | 12.3% (inactive)
Cc1sc2nc(C3CC3)nc(SCC(=O)N3CCc4ccccc4C3)c2c1C | -10.4% (inactive)
COc1cc(/C=N/NC(=O)c2ccc(-c3ccccc3)cc2)cc(OC)c1OC | 63.8% (active)
CCc1ccc(OCC(=O)Nc2ccc(-c3cc4ccccc4oc3=O)c(OC)c2)cc1 | 51.2% (active)

Compound | inhibition
Cc1cc(OCC(=O)Nc2ccncc2)cc(C)c1Cl | 41% (inactive)
Cc1ccc(NC(=O)Cc2ncc(C(F)(F)F)cc2Cl)cc1Cl | -15.6% (inactive)
CN(C)c1cc[n+](CC(=O)c2ccc(-c3ccccc3)cc2)cc1 | 47.3% (inactive)
C=CCn1c(Oc2ccc(C(=O)OC)cc2)nc2c1c(=O)n(C)c(=O)n2C | 47.2% (inactive)
COc1ccc(-c2cc(C)no2)cc1S(=O)(=O)N1CCN(c2ccccc2F)CC1 | 49.7% (inactive)
CC1(C)C=C2[C@H]3CC[C@@H]4[C@@]5(C)CCC(=O)C(C)(C)[C@@H]5CC[C@@]4(C)[C@]3(C)CC[C@@]2(C(=O)O)CC1 | 1.3% (inactive)
NC(=O)C1CCN(c2ccc(S(=O)(=O)N3CCC(Cc4ccccc4)CC3)cn2)CC1 | 32.5% (inactive)
COc1c(F)c(F)c(C(=O)Nc2cccc(Cl)c2N2CCOCC2)c(F)c1F | 46.2% (inactive)
Nc1ccc2c(c1)C(=O)C(=O)c1ccccc1-2 | 97.6% (active)
CC1CCc2c(sc(NC(=O)/C=C/c3cccs3)c2C(=O)O)C1 (configuration not stated) | 31.1% (inactive)
Cc1csc(NC(=O)C2CC(=O)N(c3ccc(C)c(C)c3)C2)n1 (configuration not stated) | -11.9% (inactive)
COc1ccc2cc3c(N)nn(C(=O)c4ccc(F)cc4)c3nc2c1 | 60.6% (active)
CC(C)c1ccc(S(=O)(=O)/N=C2/C=C(Sc3ncn[nH]3)C(=O)c3ccccc32)cc1 | 84.1% (active)
O=C(CCl)Nc1cccc(S(=O)(=O)N2CCCCCC2)c1 | 30.6% (inactive)
O=C(c1ccccc1)c1ccc2nc(-c3ccc(NC(=O)c4ccccc4Br)cc3)[nH]c2c1 | 11.7% (inactive)
Cc1ccc(C(C)C)c(OCc2ccc(-c3nnco3)cc2)c1 | 12.4% (inactive)
COc1ccc(-c2csc(NC(=O)C3=NN(c4ccccc4)C(=O)CC3)n2)cc1 | -64.2% (inactive)
Cc1cc(C(=O)CCl)c(C)n1CCc1ccc(F)cc1 | 55.6% (active)
Brc1ccccc1OCCCCn1cnc2ccccc21 | -10.4% (inactive)
COc1ccccc1N1CCN(C(=O)C2CCCN(S(=O)(=O)c3ccc4c(c3)oc(=O)n4C)C2)CC1 (configuration not stated) | 19.5% (inactive)
O=C(c1[nH]ncc1-c1ccccc1)C1CO1 (configuration not stated) | 2.8% (inactive)
